# In the library only some 0.82% were active in any assay of this set; here they are far more common.
# Mtb BioA inh: inhibitors of Mycobacterium tuberculosis BioA enzyme; actives 0.096% (n = 360,000); purified M. tuberculosis BioA enzyme, plate reader; inhibition, % at 9.99 µM; in the data active means inhibition above about 40%; inconclusive means no clear call, values can overlap the other calls
# RecA intein inh: inhibitors of M. tuberculosis RecA intein splicing; cell-free RecA intein splicing, fluorescence; inhibition, % (no concentration beside the values); actives 0.75% (n = 290,000); AID 2221; in the data active means inhibition above about 30%; inconclusive means no clear call, values can overlap the other calls;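 further: 0% = vehicle wells and 100% = reference inhibitor control wells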
# Rv3671c inh: Rv3671c (M. tuberculosis) protease inhibition; inhibition, % at 5.96 µM; actives 0.048% (n = 320,000); AID 2606; in the data active means inhibition above about 38%;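 further: extracellular domain of Rv3671c used as enzyme; 0% = enzyme with DMSO and 100% = no enzyme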
# UGM FP inh: Mtb UDP-galactopyranose mutase inhibition; P9WIQ1; actives 0.06% (n = 320,000); purified UGM, fluorescence polarization probe displacement; inhibition, % at 10 µM; in the data active means inhibition above about 10%, passing the limit was not always enough; inconclusive means no clear call, values can overlap the other calls
# Target sequence (P9WIQ1 whole entry, looked up): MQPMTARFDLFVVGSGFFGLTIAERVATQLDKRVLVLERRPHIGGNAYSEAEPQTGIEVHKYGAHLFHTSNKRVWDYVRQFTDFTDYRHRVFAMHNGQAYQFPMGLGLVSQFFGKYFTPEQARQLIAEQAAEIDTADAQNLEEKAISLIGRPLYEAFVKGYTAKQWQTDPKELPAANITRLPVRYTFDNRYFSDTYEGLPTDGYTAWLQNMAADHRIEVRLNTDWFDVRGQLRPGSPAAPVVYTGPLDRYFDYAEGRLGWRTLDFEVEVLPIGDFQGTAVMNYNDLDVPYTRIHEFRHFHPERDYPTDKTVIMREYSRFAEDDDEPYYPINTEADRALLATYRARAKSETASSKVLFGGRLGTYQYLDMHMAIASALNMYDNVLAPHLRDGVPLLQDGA
# Y pestis TopoI: blocks Yersinia pestis topoisomerase I activity | Y. pestis Topo-I cleavage product accumulation, plate reader | actives 0.064% (n = 360,000) | activity, % at 10 µM; in the data active means activity above about 50%, passing the limit was not always enough; inconclusive means no clear call, values can overlap the other calls
# FadD28 FP inh: inhibitors of Mycobacterium tuberculosis FadD28 bisubstrate binding; FadD28 bisubstrate probe binding, fluorescence polarization; inhibition, % at 12.5 µM; AID 588549; actives 0.22% (n = 360,000); in the data active means inhibition above about 8.5%, passing the limit was not always enough; inconclusive means no clear call, values can overlap the other calls
# GFP chromophore: counter-screen GFP chromophore formation inhibition. shares compounds with RecA intein inh. cell-free GFP chromophore formation, fluorescence. EC50, µM. actives 83% (n = 2,100); call rule not given here
# Starred values were filed as active, the others as inactive; i = inactive; u = inconclusive; x = not tested or not shown.
SMILES,Mtb BioA inh,RecA intein inh,Rv3671c inh,UGM FP inh,Y pestis TopoI,FadD28 FP inh,GFP chromophore
Cc1ccc(N(NC(=O)C(O)(c2ccccc2)c2ccccc2)C(=O)CCl)cc1,x,66*,-7,2,-2,-1,7.3*
O=C(CCl)N1CCCC1c1ccc2c(c1)OCCO2 (centres undefined),0,74*,-9,2,3,-4,33*
CCNC(=O)C[C@H]1CC[C@@H]2[C@H](COC[C@@H](O)CN2Cc2ccncc2)O1,-1,x,x,x,x,x,x
COc1ccccc1-c1cc(C(F)(F)F)nc(S(=O)(=O)CCCC(=O)N2CCOCC2)n1,23,48*,-9,5,-7,-3,16*
O=C1NC(=O)N(Cc2ccc(F)cc2)C(=O)/C1=C\C=C\c1ccco1,-2,-1,-37,-1,-2,2,x
COc1cc(/C=N/NC(=O)c2ccc(F)cc2)ccc1OC(=O)c1ccco1,x,30*,-3,1,12,0,>38
COc1ccc(-c2[nH]nc3c2C(c2ccc(OC(=O)N4CCOCC4)cc2)C(C#N)=C(N)O3)cc1 (centres undefined),x,x,-9,-2,x,x,x
COC(=O)C1OC2(OC1C(=O)OC)c1ccccc1-c1ccccc12 (centres undefined),-3,-1,1,-1,-1,-3,x
C[C@@H]1CN([C@@H](C)CO)S(=O)(=O)c2ccc(C3=CCCC3)cc2O[C@H]1CN(C)C(=O)c1ccccc1,6,x,x,x,x,x,x
CN1C(=O)/C(=C/c2cn(CC(=O)N3CCCCC3)c3ccccc23)NC1=S,-5,-3,x,1,0,-3,x
C[C@H]1CCCCO[C@H](CN(C)C(=O)c2ccccc2)[C@@H](C)CN([C@@H](C)CO)C(=O)c2cc(NC(=O)Nc3ccccc3)ccc2O1,-1,x,x,x,x,x,x
CN1c2ccc(-c3ccccc3)cc2[C@@H]2[C@@H](CCN2C(=O)c2ccncc2)[C@H]1CO,3,x,x,x,x,x,x
N=c1c2c(ncn1Cc1ccco1)Oc1ccc3ccccc3c1C2c1ccccc1 (centres undefined),x,30*,-148,1,10,-11,33*
CN(C)CC(=O)Nc1ccc2c(c1)[C@@H]1C[C@@H](CC(=O)NCc3ccc4c(c3)OCO4)O[C@H](CO)[C@@H]1O2,-1,x,x,x,x,x,x
CC(C)(C)OC(=O)N1CC=C2C(C#N)=C(N)C(C#N)(C#N)C(c3cccs3)C2C1 (centres undefined),-2,53*,-7,-2,2,-3,10*
O=[N+]([O-])c1ccc2[nH]c(O)c(N=NC(=S)NCC3CCCO3)c2c1 (centres undefined),x,1,0,x,-12,-1,x
Cc1ccc2c(c1)C(c1ccc([N+](=O)[O-])cc1)=NNC(c1ccc(Br)cc1)=N2,-5,0,-1,1,-5,0,x
CN1C(=O)c2cc(NC(=O)Nc3cccc(Cl)c3)ccc2OC[C@H]2O[C@H](CC(=O)O)CC[C@H]21,5,x,x,x,x,x,x
Cc1nnc(Sc2nc3ccccc3o2)c2ccccc12,-3,50*,5,2,0,-6,28*
CCC(=O)OCCNc1cc(SCCC(=O)OC)c2nonc2c1[N+](=O)[O-],x,45*,-6,-1,10,1,26*
COc1cccc(OC(=O)CSc2nnc(-c3ccccc3Br)o2)c1,x,74*,0,2,17,-2,26*
COc1cc2c(cc1OC)C(c1cc(Br)ccc1F)N(C(=O)CCl)CC2 (centres undefined),1,86*,-7,1,32,-2,4.5*
COC1=CC(=O)C(O)=C(CCCCCCC/C=C/CCCCCCCC2=C(O)C(=O)C=C(OC)C2=O)C1=O,2,76*,16,0,-3,22*,2.1*
COc1ccc(-c2cc(=O)n(CCC#N)[nH]2)cc1,-4,97*,-198,1,-10,1,2*
OC(CNCCC1C=Nc2ccccc21)Cn1c2ccc(Cl)cc2c2cc(Cl)ccc21 (centres undefined),0,48*,12,-1,-16,-5,37*
SMILES,Mtb BioA inh,RecA intein inh,Rv3671c inh,UGM FP inh,Y pestis TopoI,FadD28 FP inh,GFP chromophore
COC(=O)c1ccccc1NC1=C/C(=N\S(=O)(=O)c2cccs2)c2ccccc2C1=O,-1,81*,-88,4,-3,-10,0.1*
Cc1cc2c(c(=O)n1C1CC1)C(c1cccc(Cl)c1)C(C#N)=C(N)O2 (centres undefined),1,1,-15,-1,1,-3,x
CCCCn1c(NS(=O)(=O)c2ccccc2)c(C(=O)OCC)c2nc3ccccc3nc21,x,i,-102,2,15,3,x
O=C1c2ccccc2C(=O)c2c1oc(C(F)(F)F)c2C(=O)c1ccccc1,x,39*,-38,1,1,-4,>38
COc1cc(NS(=O)(=O)c2ccc(NC(=O)CSC3=NCCS3)cc2)nc(OC)n1,x,9,0,5,x,x,x
C[C@H]1CCCCO[C@H](CN(C)S(=O)(=O)c2cccs2)[C@@H](C)CN([C@@H](C)CO)C(=O)c2cc(NS(=O)(=O)c3ccc(F)cc3)ccc2O1,-2,x,x,x,x,x,x
O=C(CCl)Nc1cc(-c2ccccc2)nn1-c1ccccc1,x,62*,1,0,-4,0,40*
COC(=O)c1c(NC(=O)/C=C/C(=O)O)sc(C)c1-c1ccc(C(C)C)cc1,x,77*,-1,1,12,-4,13*
CN=c1scc(-c2ccccc2F)n1/N=C/c1ccc[nH]1,x,2,-13,1,-10,0,x
Nc1ccc2nc(CCCCc3nc4ccccc4[nH]3)[nH]c2c1,1,36*,x,-3,-19,-2,>38
Cc1ccc2[nH]c3c(c2c1)CN(C(=O)CN1CCSCC1)CC3,-2,61*,x,x,x,x,0.19*
COc1ccc(CNS(=O)(=O)CCNCc2ccccc2OC)cc1,-1,x,x,x,12,1,x
CCCC(=O)Nc1ccc2c(c1)C(=O)N(C)C[C@H](OC)[C@H](C)CN(C(C)=O)[C@H](C)CO2,-1,x,x,x,x,x,x
O=C(OC(C(=O)NCc1ccccc1)c1ccco1)c1ccccc1 (centres undefined),-1,x,x,x,x,x,x
Cn1c(=O)c([N+](=O)[O-])c(-n2ccnc2)c2ccccc21,x,66*,4,1,13,0,19*
Cc1ccc(NC(=O)C(CC(C)C)NC(N)=O)cc1 (centres undefined),x,33*,-3,2,3,-4,>38
O=C(NN=c1c(=O)c2ccccc2c1=O)c1ccccc1,-3,91*,-144,1,-2,-4,5.2*
Cc1nc2nc(SCC(=O)NCCCN3CCCCC3)nn2c(C)c1Cc1ccccc1,37,x,-9,-2,8,-1,x
Cc1nc2ccccc2c2c1C(=O)N(Cc1cccnc1)C2=O,-1,54*,-4,2,-5,0,0.81*
C[C@@H]1CN([C@@H](C)CO)C(=O)c2cc(NC(=O)Nc3ccc(F)cc3)ccc2O[C@@H]1CN(C)S(=O)(=O)c1ccccc1,2,x,x,x,x,x,x

# Compound activity as filed in PubChem.
